In PubChem BioAssay (EPA / NIEHS):
Values joined by “and” are separate entries in the source; they are usually repeats but may differ in a detail not shown here. Equal values may be shown once. A structure can be active in one record and inactive in another. Active and inactive are the calls of the source. The calls were made as follows: active = hit-call score of the fitted dose curve at least 0.9, where 1 is the maximum; inactive = score below 0.9.

Read-out: Interleukin-8 (IL8), CXCL8 (gene 3576)
Test: BSK_BE3C_IL8: BioMAP Diversity Plus: BE3C Assay for Interleukin-8 (IL8) Biomarker Activity (AID 2284280)
Conditions: primary human bronchial epithelial cells
How it was run: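 Measured at 24 h after treatment, IL-8 from human primary bronchial epithelial cells is determined by ELISA, and the response is modelled as increasing relative to DMSO negative control.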

**Q.** For O=C(O)C(F)(OC(F)(F)C(F)(OC(F)(F)C(F)(OC(F)(F)C(F)(F)C(F)(F)F)C(F)(F)F)C(F)(F)F)C(F)(F)F (stereo not given), which outcome is on record?
**A.** inactive

**Q.** With FC(F)(F)C(F)(F)C(F)(F)C(F)(F)C(F)(F)C(F)(F)CCS as the compound, how does the outcome read?
**A.** inactive

**Q.** C=C(C)C(=O)OCC(F)(F)C(F)(F)C(F)(F)C(F)(F)C(F)(F)C(F)(F)C(F)(F)F was tested. Which outcome did it give?
**A.** inactive

**Q.** For FC(F)(F)C(F)(F)C(F)(F)C(F)(F)CCI, which outcome is on record?
**A.** inactive

**Q.** How did the outcome turn out when O=C(O)C(F)(F)C(F)(F)C(F)(F)F was run?
**A.** inactive

**Q.** Which results are given for N=C(N)C(F)(F)C(F)(F)C(F)(F)C(F)(F)C(F)(F)C(F)(F)C(F)(F)F?
**A.** AC50: 30 µM (active); outcome: inactive

**Q.** Which AC50 does the source give for O=C(O)C(F)(OC(F)(F)C(F)(OC(F)(F)C(F)(F)C(F)(F)F)C(F)(F)F)C(F)(F)F (stereo not given) here?
**A.** 0.025 µM (active)

**Q.** And the outcome?
**A.** inactive

**Q.** For O=C(O)C(F)(F)C(F)(F)C(F)(F)C(F)(F)C(F)(F)C(F)(F)C(F)(F)C(F)(F)C(F)(F)C(F)(F)C(F)(F)C(F)(F)C(F)(F)F, which outcome is on record?
**A.** inactive

**Q.** With FC(F)(F)C(F)(F)C(F)(F)N(C(F)(F)C(F)(F)C(F)(F)F)C(F)(F)C(F)(F)C(F)(F)F as the compound, how does the outcome read?
**A.** inactive

**Q.** O=C(O)C=C(C(F)(F)F)C(F)(F)F was tested. Which outcome did it give?
**A.** inactive

**Q.** For O=C(O)C(F)(F)C(F)(F)F, which AC50 is on record?
**A.** 26.1 µM (active)

**Q.** What about the outcome of the same compound?
**A.** inactive

**Q.** Which results are given for FC(F)(I)C(F)(F)C(F)(F)C(F)(F)I?
**A.** AC50: 47.4 µM (active) and 46 µM (active); outcome: inactive

**Q.** For OCC(F)(F)C(F)(F)C(F)(F)F, which outcome is on record?
**A.** inactive

**Q.** With FC(F)(F)C(F)(F)C(F)(F)C(F)(F)C(F)(F)C(F)(F)C(F)(F)Br as the compound, how does the outcome read?
**A.** inactive

**Q.** How did the AC50 turn out when OCC(F)(F)C(F)(F)C(F)(F)C(F)F was run?
**A.** 14.5 µM (active)

**Q.** What about the outcome of the same compound?
**A.** inactive
